Bioassay records: PubChem, several laboratories
NALP3 yeast inh: inhibitors of NALP3 inflammasome in yeast; Yeast reconstituted NLRP3/ASC/caspase-1, beta-gal luminescence, 24 h; inhibition, % at 10 µM; 330,000 compounds, 0.39% hits;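 active = inhibition of 50% or more; inactive = inhibition below 50%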;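 note: plate controls were induced DMSO wells for no effect and uninduced yeast grown without galactose for full effect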
NALP1 inh: inhibitors of NALP1 inflammasome in yeast. inhibition, % at 10 µM. S. cerevisiae NALP1/ASC/caspase-1 growth, X-gal OD620, 72 h. 280,000 compounds, 0.61% hits. AID 2071; in the data active = inhibition mostly above about 24%, no sharp cut-off; inactive = mostly below about 32%
tim10-1 inh: inhibits growth of tim10-1 mutant yeast. inhibition, % at 20 µM. S. cerevisiae tim10-1 ts strain growth, BacTiter-Glo, 24 h. 330,000 compounds, 2.2% hits;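 active = inhibition of at least 40%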;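 note: mutant grown at 25 °C; 0% = DMSO wells with yeast and 100% = wells holding no yeast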
TIM10 inh: growth inhibitors of TIM10 yeast strain. S. cerevisiae TIM10 strain growth, BacTiter-Glo luminescence, 24 h. inhibition, % at 10 µM. 330,000 compounds, 1.4% hits. AID 463195;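 active = inhibition of 40% or more at the single tested concentration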;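 note: wild-type TIM10 isogenic control strain grown at permissive 25 °C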
SKKanGAS inh: SKKanGAS growth inhibition; inhibition, % at 7.5 µM; S. pyogenes SKKanGAS, kanamycin growth, BacTiter-Glo, 6 h; 300,000 compounds, 1.3% hits;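 active = mean replicate score, as percent of positive control median, at least 50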;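 note: strain carries kanamycin resistance gene driven by streptokinase promoter and grows in 40 µg/ml kanamycin; loss of luminescence reflects streptokinase promoter inhibition or plain growth inhibition; 0% = median of DMSO wells and 100% = positive control at its reference dose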
tim23-1 inh: growth inhibitors of tim23-1 mutant yeast; S. cerevisiae tim23-1 growth, BacTiter-Glo luminescence, 24 h; inhibition, % at 20 µM; 330,000 compounds, 1.3% hits;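 active = growth inhibition of the mutant yeast at or above 50%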;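 note: temperature-sensitive mutant grown at 25 °C; plate controls were DMSO-treated mutant yeast for no effect and medium wells lacking yeast for full effect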
tim10-1 conf: tim10-1 yeast growth inhibition, confirmed; inhibition, % at 20 µM; S. cerevisiae tim10-1 ts strain growth, BacTiter-Glo, 24 h; 7,400 compounds, 56% hits; shares compounds with tim10-1 inh; AID 463213;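 active = inhibition of yeast growth at or above a set limit in either of two repeat tests at 20 µM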;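 note: tim10-1 mutant grown at permissive 25 °C to find synthetic lethal compounds; 0% = DMSO yeast wells and 100% = medium wells without yeast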
* = called active by the depositor; . = no result shown. Hits are enriched below; roughly 4.9% of the tested compounds scored in any of these assays.

SMILES	NALP3 yeast inh	NALP1 inh	tim10-1 inh	TIM10 inh	SKKanGAS inh	tim23-1 inh	tim10-1 conf
COC(=O)c1ccc(-n2nc(C(F)(F)F)c3c2-c2ccoc2CC3)cc1	1	10	41*	20	4	30	26
COc1ccc(Sc2cnn(-c3ccccc3)c(=O)c2Cl)cc1	15	6	48*	28	-4	45	45*
c1cncc(-c2nc(N3CCCCCC3)c3ccccc3n2)c1	2	20	50*	26	3	44	32*
Cn1cccc1CC(=O)NNC(=O)Nc1ccc(Cl)cc1	-5	-2	-5	1	-10	-4	.
c1ccc(CSc2nnc(Cc3ccccc3)o2)cc1	10	9	21	6	-5	16	.
O=C(CC1(O)C(=O)Nc2ccccc21)c1cccc(-n2cccc2)c1 (stereo not given)	12	10	7	-2	-7	-3	.
Cn1c(-c2ccccc2)cc(=O)c2ccccc21	13	0	8	1	-4	4	.
CCC(c1nnnn1Cc1ccccc1)N1CCN(c2ccccc2)CC1 (stereo not given)	-10	2	41*	1	0	13	24
COc1ccc(/C=C/c2noc(-c3ccccc3O)n2)cc1	8	39	0	-16	0	1	.
C=CCc1c(C)nc(SC)nc1Nc1ccccc1	21	2	44*	20	-1	35	27
O=C(NC(=S)NCCC1=CCCCC1)c1ccco1	-29	9	37	17	-11	41	.
O=[N+]([O-])c1ccccc1SN(Cc1ccccc1)c1ccccn1	-58	-16	42*	36	2	9	22
CN(C(=S)NC1CCCCC1)C1(c2ccccc2Cl)CCCCC1=O (stereo not given)	10	9	46*	27	6	42	35*
CCOc1ccc(C(=O)COC(=O)c2nc3nccc(C)n3n2)cc1	15	.	-9	-1	.	-2	.
Cc1cc(C)c(S(=O)(=O)Nc2cc(C)on2)c(C)c1	5	3	23	10	32	20	.
Cc1cc(C)c(C(=O)N2CCCC(N3CCN(c4cccc(C(F)(F)F)c4)CC3)C2)o1 (stereo not given)	0	2	44*	20	-6	24	21
O=[N+]([O-])c1cc(C=Nc2cccc3c(O)cccc23)ccc1Cl	27	-12	21	15	9	21	.
CCOC(=O)C1=C(C)Nc2ccccc2N/C1=N\S(=O)(=O)c1ccccc1	6	.	15	-1	.	3	.
Cc1ccc(S(=O)(=O)NC2CCCCC2)cc1	23	.	11	3	.	3	.
CCCCCCC(=O)N(O)C1CC(=O)N(c2ccc(Br)cc2)C1=O (stereo not given)	17	6	42*	32	-14	33	28
O=c1c(-c2nnc(SCc3ccc(Cl)cc3)o2)cccn1Cc1ccccc1	16	25*	46*	14	-1	38	19
O=C(c1ccc([N+](=O)[O-])s1)N1CCN(c2cccc(Cl)c2)CC1	23	36	-62	26	7	-34	.
Cc1ccccc1OCC(=O)NNC(=S)NC(=O)c1ccccc1[N+](=O)[O-]	28	3	42*	15	7	34	25
O=C(C1CC1)N1CCc2cc(S(=O)(=O)NCC3COc4ccccc4O3)ccc21 (stereo not given)	-3	4	46*	32	5	27	26
COc1ccc(-n2ncc(Cl)c(Cl)c2=O)cc1	-18	-7	-1	-15	-4	-1	.
CC(C)Cc1nc2oc3c(Cl)ncnc3c2c2c1CCCC2	-2	.	26	18	-11	36	.
CCOc1ccc(NC(=O)C(C)Oc2ccccc2C(=O)Nc2cccc(Cl)c2Cl)cc1 (stereo not given)	10	5	41*	19	1	10	10
CCc1ccc(C(=O)CCC(=O)Nc2cccc(S(=O)(=O)N3CCCCC3)c2)cc1	10	.	29	5	.	23	.
NC(=O)c1c(NC(=O)c2cnccn2)sc2c1CCCC2	22	-19	27	15	-2	18	.
Cc1ccc(-c2nn(CCC#N)cc2C=C(C#N)C#N)cc1	10	34	45*	21	2	25	23
